Reference: the supplement of paper PMC6555819

What was measured:
Test in all cases: PBM binding z-score (relative to random genomic background probes); higher = stronger binding; sequences stand for … in GC…GCGATTGACAGCGTAGAATGAAGG
[1] = test system: RARb homodimer (NR concentration 270 nM)
Summary of the method: (§1)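 Custom Agilent 4×180K protein-binding microarrays carried double-stranded probes, each with a 34-nt variable region. These regions held direct-repeat seeds, single-nucleotide variants, half-site ablations and random human genomic background sequences. Ligand-free nuclear receptor dimers were incubated on the arrays for 1 h, antibodies against each partner (one per run) detected binding, and scanned fluorescence was regression-normalized. Binding z-scores take the random background probes as reference.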

[2] = test system: RARg:RXRa (NR concentration 270 nM, RXRa partner concentration 90 nM)
Summary of the method: as §1

[3] = test system: RARg homodimer (NR concentration 270 nM)
Summary of the method: as §1

[4] = test system: RXRa DBDmut IVT, anti-RXR (DBD mutation: RXRa K156A/R161A, NR concentration 90 nM)
Summary of the method: as §1

[5] = test system: RXRa homodimer (NR concentration 180 nM)
Summary of the method: as §1

[6] = test system: THRa:RXRa (NR concentration 90 nM, RXRa partner concentration 90 nM)
Summary of the method: as §1

[7] = test system: THRa homodimer (NR concentration 90 nM)
Summary of the method: as §1

[8] = test system: VDR homodimer (NR concentration 270 nM)
Summary of the method: as §1

Sequence	PBM binding z-score [1]	PBM binding z-score [2]	PBM binding z-score [3]	PBM binding z-score [4]	PBM binding z-score [5]	PBM binding z-score [6]	PBM binding z-score [7]	PBM binding z-score [8]
TAGCCTAGGTCATGGGCCAGTATCCCACGCGAAC	2.76	4	4.2	-0.01	3.19	3.18	1.65	0.301
CGTCCAAGGTCATAGGAGGTCAGTGAGGACAGAT	5.13	6.73	7.15	4.28	6.16	5.22	4.53	5.81
GATAGCAGGCCATTTGGGTCACTCAATGACGGGC	1.92	1.22	1.5	0.215	0.841	1.87	0.437	0.542
ATCGCAAGGTCGTGAGGTGAGTATACAGAAAGGC	2.13	2.76	2.38	1.62	3.06	3.33	2.41	1.55
TAGCCTAGGTCATGCAGGCCAGTATAGTGTCGGC	2.76	4	4.12	0.936	2.96	3	0.919	0.989
GCTGCTAGGTCAGATTGGTCAGCTAACGGGTACG	2.58	2.22	3.18	0.569	1.11	1.73	0.354	0.117
GCGACTGGGGCATCAGCAAGTTACCATAACTTAA	-0.0103	0.142	0.0409	-0.018	0.208	-0.53	-0.605	-0.296
